# Compounds with a hit are over-represented: about 2.8% of the library has one in this group of screens.
# FH mod – Identification of activators of human fumarate hydratase by quantitative high-throughput screening; AID 1347055, 2019; FH coupled MDH/diaphorase resazurin fluorescence, 15 min; Fumarate hydratase, mitochondrial (Homo sapiens), P07954; Potency, µM (doses to about 79.9 µM), inactives show top-dose activity change, negative = inhibition, actives largely listed as inhibitors; 54,000 compounds, 0.22% hits; note: potency is the fitted concentration of half-maximal effect; % is set by controls: 0 for no effect and ±100 for the full control effect; the screen sought activators but most active calls are inhibition curves; nearly all actives have a fitted effect of over 45% in size
# Target sequence (P07954 whole entry, looked up): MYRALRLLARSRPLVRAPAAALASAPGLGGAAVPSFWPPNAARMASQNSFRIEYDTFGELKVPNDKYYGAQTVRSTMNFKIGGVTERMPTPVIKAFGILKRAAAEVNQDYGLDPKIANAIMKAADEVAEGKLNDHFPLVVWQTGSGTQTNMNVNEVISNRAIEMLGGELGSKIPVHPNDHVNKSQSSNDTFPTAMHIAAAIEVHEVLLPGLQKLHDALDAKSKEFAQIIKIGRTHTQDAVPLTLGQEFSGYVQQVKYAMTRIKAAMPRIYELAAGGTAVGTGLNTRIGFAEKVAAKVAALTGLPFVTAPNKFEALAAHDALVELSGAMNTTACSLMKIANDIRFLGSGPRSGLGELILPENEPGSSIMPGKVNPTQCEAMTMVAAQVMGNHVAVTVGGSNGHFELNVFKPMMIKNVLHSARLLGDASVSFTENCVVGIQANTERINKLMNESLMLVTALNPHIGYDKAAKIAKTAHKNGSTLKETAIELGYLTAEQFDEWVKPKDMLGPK
# B2AR arrestin ag – beta-arrestin recruitment by human beta2-adrenergic receptor ligands | P07550 | HTLA Tango cells, beta-arrestin recruitment, luciferase luminescence, 18 h | 44,000 tested, under 10 active | AID 1347077 | Potency, µM (top dose mostly 46.1 µM), actives largely listed as activators;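 note: potency is the fitted concentration of half-maximal effect; 0% = DMSO and full agonism = EC100 isoproterenol or metaproterenol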
#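 First, Tango cells carrying beta2-AR and beta-arrestin fusions received compound up to 46 microM. After 18 hr at 37 degrees C, luciferase substrate was added for 15 minutes, then luminescence gave %Activity for curve fitting.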
# GPR32 ag – agonists of human resolvin D1 receptor DRV1 (GPR32). CHO-K1 GPR32 beta-arrestin PathHunter luminescence, 90 min; zero percent set by DMSO-only wells. 48,000 compounds, 2.5% hits. O75388. AID 1346428. activation, % at 76.9 µM;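 active = activation of at least 60% and not above a set upper limit, about 1 call in 100 departs from these limits; inconclusive = activation of 40% to 60%, or above that upper limit; inactive = activation under 40%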; note: 0% is about no effect
#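 Beta-arrestin recruitment read-out: luminescence from complemented beta-Gal in CHO-K1 GPR32 PathHunter cells, measured 1 h after detection reagent at ambient temperature following 90 min compound exposure at 37 °C; DMSO served as basal (EC0) control.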
# GALC G270D up – enhancers of human galactocerebrosidase G270D mutant activity in cells; P54803; 145M-Twi-hGALC-G270D cells (Twitcher mouse brain line with human GALC G270D), HMU-beta-Gal fluorescence, 48 h; Potency, µM (top dose mostly 57.5 µM), actives largely listed as activators; 45,000 compounds, 0.1% hits; AID 1159614; note: potency is the fitted concentration of half-maximal effect; 0% is about no effect; nearly all actives have a fitted effect of over 65% in size
#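 Live 145M-Twi cells (Twitcher mouse brain-derived, GALC-null) stably expressing human GALC-G270D, with a wild-type GALC line, were compound-treated. Residual GALC activity was then read as fluorescence from 0.1 mM final HMU-β-gal at pH 5.2; higher signal means activation.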
# * hit, by the source's call; i = inactive; ? = inconclusive; / = no result given; ! = not active in a repeat; [ ] = another dose, or the depositor's remark. Unless noted, calls come from the whole dose curve; as a rule, active = well fitted curve in the direction sought with a large enough effect; inconclusive = small, poorly fitted or top-dose-only effect, or another doubt; inactive = no such curve, though single readings can be large; an effect the other way counts as inactive or inconclusive.
SMILES,FH mod,B2AR arrestin ag,GPR32 ag,GALC G270D up
Cc1ccccc1-c1noc(CSc2nc3ccccc3[nH]2)n1,-16%,i,31,i
OCC(CO[C@@H]1O[C@H](CO)[C@@H](O)[C@H](O)[C@H]1O)c1ccc2c(c1)OCO2 (stereo partly drawn),1%[53.3 µM],/,/,/
CC(C)(C)C(=O)OCc1cc(=O)n2nc(C3CCCCC3)sc2n1,6%,i,79*,i
COc1ccc(Cn2ccc3nc(C)c(C(=O)NCc4ccc(F)cc4)cc3c2=O)cc1,-15%,i,63*,i
O=C(Nc1cccc(C(F)(F)F)c1)c1cc(-c2ccc3c(c2)OCCO3)on1,2%,i,94*,i
COCCCNC(=O)c1ccc(-c2nc(CS(=O)(=O)c3ccc(C)cc3)c(C)o2)cc1,/,i,7,/
Cc1nn(Cc2ccccc2Cl)c(C)c1NC(=O)c1cc(C(C)C)on1,/,i,86*,/
O=C(c1ccc(C#Cc2cccc(F)c2)cn1)N1CC2CC2C1 (stereo not drawn),-3%,/,/,/
Cc1ccc(CNC(=O)Cc2csc3ccccc23)cc1,-8%,i,85*,i
CC1(c2nc3c(C(N)=O)cccc3[nH]2)CCCN1 (stereo not drawn),9%,/,/,/
Oc1c(Cl)cc(Cl)cc1Sc1cc(Cl)cc(Cl)c1O,-24%[53.3 µM],/,80*,i
O=C(NCCCc1nc2ccccc2n1Cc1ccc(Cl)cc1Cl)c1ccco1,/,i,97*,/
CCOc1ccc(C(=O)Nc2ccc(-c3nc4cc(C(C)C)ccc4o3)cc2)cc1Cl,15%,i,84*,i
CC(C)(O)C1OC1C1=CC(=O)C2(C)OC2C1O (stereo not drawn),1%,/,/,/
Cc1ccc(Cl)c(Nc2ccccc2C(=O)O)c1Cl,?,/,103*!,i
O=C(CN1C(=O)C2(CCCC2)NCC1c1cc(F)cc(F)c1)Nc1ccc2c(c1)CC1(C2)C(=O)Nc2ncccc21 (stereo not drawn),-2%,/,/,/
Cc1c(C(=O)O)oc2c1-c1nn(Cc3ccc(Cl)cc3)cc1CC2,-39%,i,-24,i
Cc1ccc(N(CC(C)C)S(=O)(=O)c2nnc(NC(=O)c3cccs3)s2)cc1,-7%,i,43,i
Nc1c(S(=O)(=O)O)cc(Nc2ccc(Nc3nc(Cl)nc(Nc4ccc(S(=O)(=O)O)cc4)n3)c(S(=O)(=O)O)c2)c2c1C(=O)c1ccccc1C2=O,5µM*,/,-55,/
C/C1=C\CC[C@]2(C)O[C@H]2C(=O)c2c(C)coc2C1,-6%,/,/,/
CCn1c(=N)n(CCOc2ccc(Br)cc2)c2ccccc21,-5%,i,5,i
COc1cc(-c2nc3sccn3c2Nc2c(C)cccc2C)ccc1O,16µM*,i,-17,i
CCCN(CCC)S(=O)(=O)c1ccc(C(=O)Nc2cccc(-c3nc4ccccc4[nH]3)c2)cc1,-26%,i,-13,i
Cc1ccccc1C(=O)OCc1cc(=O)n2c(C)csc2n1,3%,i,75*,i
CCCCOc1ccc(C(=O)N2CCN(CCc3ccccn3)CC2)cc1,4%,i,17,8.9µM*
SMILES,FH mod,B2AR arrestin ag,GPR32 ag,GALC G270D up
CCCCn1c(=N)n(CCOc2ccccc2OC)c2ccccc21,-4%,i,65*,i
Cc1ccc2occ(CC(=O)Nc3nnc(C(C)C)s3)c2c1,-9%,i,-1,i
c1ccc2c(c1)CCc1ccccc1N2,?,/,119*,i
O=C(NCCc1nc2ccccc2n1Cc1ccc(Cl)cc1)c1ccccc1,-4%,i,81*,i
Cc1ccc(CNC(=O)c2ccc(-c3nc(CS(=O)(=O)c4ccc(C)cc4)c(C)o3)cc2)cc1,?,i,110*,?
CC(C)C(C#N)O[C@@H]1O[C@H](CO[C@@H]2OC[C@](O)(CO)[C@H]2O)[C@@H](O)[C@H](O)[C@H]1O (stereo partly drawn),4%[53.3 µM],/,/,/
O=S(=O)(Nc1ccc(Br)cc1)c1ccc2nc(-c3ccccc3)[nH]c2c1,-24%,i,?,i
